Sampled rows, rich in hits. Any-hit rate of the full collection: about 3.6%.
ERa coact inh: ER-alpha (human) coactivator binding inhibition | inhibition, % at 25.6 µM | hit rate 1.7% among 86,000 | P03372 | TR-FRET ER-alpha LBD / SRC-1 peptide, estradiol-bound | AID 629; in the data active = inhibition above about 50%;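 note: 0% = receptor plus peptide control and 100% = peptide only without receptor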
Candida biofilm: kills Candida albicans biofilms; C. albicans biofilm + clotrimazole, Alamar Blue; inhibition, % at 6 µM; hit rate 0.14% among 85,000;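 active = inhibition above 20%; inactive = inhibition below 20%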;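 note: preformed 24 hr biofilms exposed to compound for 48 hr; 0% = biofilm without compound and 100% = blank killed by clotrimazole plus chlorhexidine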
Smad3 FoxH1 inh: Smad3 (human) transcription factor binding inhibition. AID 630. hit rate 0.29% among 88,000. TR-FRET Smad3/Dy647-FoxH1 peptide binding, europium anti-His. inhibition, % at 25 µM;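 active = compounds that reduce the energy-transfer binding signal between the protein and its labelled peptide by more than half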;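 note: 0% = Smad3 plus labelled peptide maximal FRET and 100% = peptide-only background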
Target sequence (P84022 whole entry, looked up): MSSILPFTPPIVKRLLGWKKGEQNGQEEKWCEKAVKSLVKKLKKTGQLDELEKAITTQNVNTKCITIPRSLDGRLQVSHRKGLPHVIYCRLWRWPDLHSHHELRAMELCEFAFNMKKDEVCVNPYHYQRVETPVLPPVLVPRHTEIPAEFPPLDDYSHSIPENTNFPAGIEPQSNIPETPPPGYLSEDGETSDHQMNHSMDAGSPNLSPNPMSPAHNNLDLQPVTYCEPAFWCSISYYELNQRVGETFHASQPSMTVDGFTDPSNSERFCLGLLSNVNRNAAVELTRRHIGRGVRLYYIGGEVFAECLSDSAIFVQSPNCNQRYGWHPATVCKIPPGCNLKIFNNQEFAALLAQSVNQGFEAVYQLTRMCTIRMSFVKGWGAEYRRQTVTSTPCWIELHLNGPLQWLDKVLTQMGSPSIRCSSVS
ERa SRC1 pot: ER-alpha (human) coactivator binding potentiation; P03372; TR-FRET ERalpha-LBD/SRC-Cy5 coactivator binding, 2 h; 100 = basal binding, no effect; coactivator binding (% of control), % at 25.6 µM; hit rate 1.3% among 86,000; in the data active = activity above about 200%;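 note: binding measured in presence of low estradiol as agonist stimulus; 0% = peptide alone without receptor and 100% = receptor with peptide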
ERb coact inh: ER-beta (human) coactivator binding inhibition; Q92731; TR-FRET ER-beta LBD / SRC1-Cy5 peptide binding; receptor agonist-loaded with 1 µM estradiol; inhibition, % at 25.6 µM; hit rate 1.3% among 86,000; AID 633;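 active = compounds whose percent inhibition of the receptor-coactivator binding signal exceeds about 50% in the single-dose screen, limit read from the data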;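 note: 0% = receptor plus peptide wells without compound and 100% = peptide-only wells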
The depositor's hits bear a star; nt = no result given; [ ] = another dose, or the depositor's remark.

SMILES | ERa coact inh | Candida biofilm | Smad3 FoxH1 inh | ERa SRC1 pot | ERb coact inh
CN1CCC[C@H](C(=O)OCC(=O)[C@]2(O)CC[C@@H]3[C@H]4CCC5=CC(=O)CC[C@@]5(C)[C@@H]4[C@@H](O)C[C@]32C)C1 | nt | nt | 2.8 | nt | nt
COc1ccc(C2=NO[C@@H]3C(=O)N(c4c(C)cccc4C)C(=O)[C@H]23)cc1OC | 3.1 | 0.7 | -3.4 | 103.5 | -6.6
CC(C)c1ccc(/C(C(=O)O)=C(\O)C(=O)O)cc1 | nt | nt | 14.5 | nt | nt
O=c1oc2c3c4c(cc2cc1-c1nc2ccccc2[nH]1)CCCN4CCC3 | 94.5*[fluorescence artefact?] | -0.9 | 39.1 | 9.8 | 58.3*[fluorescence artefact?]
CC(=O)CCc1c(C)c2cccc(C)c2[nH]c1=O | 4.2 | 6.8 | -1.5 | 94.9 | 82.2*[fluorescence artefact?]
Cc1ccc(CNC(=O)CCSCCC(=O)NCc2ccc(C)cc2)cc1 | 7.3 | 1.6 | 7.1 | 112.2 | 0.3
Cc1ccc(N2CCn3c2nc2c3c(=O)n(CCc3ccccc3)c(=O)n2C)cc1 | 59.7*[fluorescence artefact?] | 1.1 | 0.6 | 182.5 | 49.2
Cc1cc(SCC(=O)N2CCCC2)nc2ccccc12 | 5.3 | 3.6 | 23.0 | 97.3 | -19.8
C=CCOC(=O)C1=C(C)NC(SCC(=O)Nc2ccc(C)c(Cl)c2)=C(C#N)C1c1ccco1 (centres undefined) | 94.2*[fluorescence artefact?] | 5.3 | 1.6 | 107.2 | -9.7
CCC(C)(C(=O)NC1CCCC1)N(C(=O)CC1NC(=O)NC1=O)c1ccc(C)cc1 (centres undefined) | -2.1 | 12.9 | 10.3 | 110.1 | -13.6
COCCn1c(SCC(=O)c2ccc(F)cc2)nnc1C(C)C | 0.7 | 0.2 | -8.6 | 115.4 | 5.7
Cc1onc(-c2ccccc2Cl)c1C(=O)NCc1cccnc1 | 52.2* | 1.2 | 0.8 | 102.3 | 1.9
Nc1ncnc(Nc2ccccc2C(F)(F)F)n1 | -1.2 | 5.9 | -1.0 | 666.0*[fluorescence artefact?] | -7.4
CCOC(=O)CSc1nnc(N)s1 | -4.6 | 5.1 | 14.8 | 124.8 | -8.7
COc1ccc(-c2noc(CCC(=O)Nc3nc4ccccc4s3)n2)cc1 | 14.0 | 4.6 | 6.8 | 208.0*[fluorescence artefact?] | -2.5
C=C(C)C(=O)Nc1ccc(OC(F)(F)C(F)F)c(NC(=O)C(=C)C)c1 | -37.9 | 4.3 | 13.6 | 209.9* | -14.0
CC(NC(=O)COc1cc(=O)n(C)c2ccccc12)c1ccc2c(c1)OCCO2 (centres undefined) | -31.3 | -4.5 | 9.9 | 107.7 | -34.6
Cc1cc(C)n2nc(SC3CCCCN(C(=O)c4ccc(F)cc4)C3=O)nc2n1 (centres undefined) | 3.1 | 6.2 | 8.4 | 107.6 | 4.7
CCCCC(CC)C(=O)NCc1ccccc1OC (centres undefined) | -2.0 | 10.1 | 1.0 | 128.3 | 52.5*
CCCCc1c(C)nn(-c2nnc3c4ccccc4n(CC)c3n2)c1C | 51.9*[fluorescence artefact?] | 11.0 | 7.0 | 141.5 | 30.8
Cc1cc(SCC(=O)c2cc3ccccc3o2)nc2ccccc12 | 2.3 | 7.2 | -1.6 | 228.0*[fluorescence artefact?] | -0.9
Cc1ccc(C2C(C(=O)c3sc(-c4ccccc4)nc3C)=C(O)C(=O)N2CCN(C)C)o1 (centres undefined) | -13.5 | -0.7 | 8.9 | 99.4 | -3.4
COCCn1c(C)cc(C(=O)CSc2nc(C)nc3sc4c(c23)CCC4)c1C | -6.2 | nt | -1.4 | 369.9*[fluorescence artefact?] | 6.8
CC(C)Cn1cnc2c(c1=O)c1nc3ccccc3nc1n2Cc1ccc2c(c1)OCO2 | 8.5 | 2.4 | 13.1 | 127.2 | -1.1
c1cc(-c2nc3cc(Oc4ccc5oc(-c6ccncc6)nc5c4)ccc3o2)ccn1 | 48.2 | -4.8 | 1.8 | 154.1 | 33.8
SMILES | ERa coact inh | Candida biofilm | Smad3 FoxH1 inh | ERa SRC1 pot | ERb coact inh
Cc1c(Cl)cccc1NC(=O)CC1SCCNC1=O (centres undefined) | -7.3 | 3.5 | -4.8 | 125.6 | 54.0*
COc1cccc(C(=O)NC2CC3CCCC(C2)N3CC(=O)Nc2ccccc2)c1 (centres undefined) | 97.5*[fluorescence artefact?] | 1.0 | 81.1* | 8.3 | 99.2*[fluorescence artefact?]
COC(=O)c1ccc(-n2nnnc2SCC(=O)Nc2ccccc2OC)cc1 | 58.2*[fluorescence artefact?] | 4.3 | 1.3 | 170.3 | 25.1
COc1ccc(-c2ccc(-c3nnc(-c4ccncc4)o3)cc2)cc1 | 56.2*[fluorescence artefact?] | -0.3 | 6.6 | 184.1 | 31.1
COc1ccc(N2C(=O)CC(n3c(CCCCO)nc4ccccc43)C2=O)cc1 (centres undefined) | -7.1 | 0.8 | 8.4 | 122.3 | -5.8
Cc1cc(-c2nnc3sc(-c4ccc(Cl)cc4Cl)nn23)n[nH]1 | 22.9 | 7.0 | -52.8 | 359.5* | 25.1
CCn1c(SCc2nc3ccccc3[nH]2)nnc1-c1ccncc1 | -0.3 | 5.3 | 0.3 | 94.0 | 2.4
O=C(Cn1ncc2c(=O)oc3ccccc3c21)Nc1nc2ccccc2s1 | 5.8 | 7.3 | 4.7 | 428.8* | -4.5

Assay outcomes: PubChem BioAssay, several laboratories
